Records with an inconclusive call do not appear. A number with no mark means an inactive call. Calls follow the shape of the dose curve; as a rule, active = well fitted inhibition curve with a large enough effect; inconclusive = small, poorly fitted or top-dose-only effect; inactive = flat fitted curve, though single readings scatter.

The nature of the assay: qHTS profiling for inhibitors of Plasmodium falciparum proliferation (AID 504749).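 Also: 0% = DMSO vehicle and full inhibition = artemisinin control; nearly all actives have a fitted effect of over 60% in size.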 The conditions noted are these: P. falciparum in erythrocytes, SYBR Green DNA, 72 h; at 28.7 µM (top of the series); parasite line A. In short, it runs like this:
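Readout was DNA-dye fluorescence from lysed cultures, ex 485/em 535 nm. Parasitized red cells had grown 72 h with compound; data scaled between 0.29 uM artemisinin and DMSO wells and corrected using vehicle-only plates.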
A general note: qHTS replaces the single test concentration by a dilution series.
With `CNc1c2c(nn1C)CCCC2`, the activity, negative = inhibition was 6.6%.

`NC(=O)CC[C@@H](N)C(=O)O`: the activity, negative = inhibition was 3.38%.

With `Cc1c(C(=O)NCCO)[n+](=O)c2ccccc2n1[O-]`, the activity, negative = inhibition was 8.49%.

For the molecule `CCCCOC(=O)c1ccc(N)cc1`, the activity, negative = inhibition is 5.58%.

In the case of `CCCCCCCC(=O)OCC(O)CO` (stereo unspecified), the activity, negative = inhibition is 0.997%.

Regarding `CCOc1cc(NC(C)=O)ccc1C(=O)OC`, the activity, negative = inhibition is 4.89%.

Regarding `C[C@@H](N)C(=O)O`, the activity, negative = inhibition is 26.2%.

With `CC(N)CCCC(C)(C)O` (stereo unspecified), the activity, negative = inhibition is 12.5%.

Turning to `O=C(O)Cc1ccc(CCNS(=O)(=O)c2ccc(Cl)cc2)cc1`, the activity, negative = inhibition was 5.99%.

For the molecule `COC(=O)c1cccnc1`, the activity, negative = inhibition was 7.8%.

In the case of `O=C(Cn1ccnc1[N+](=O)[O-])NCCO`, the activity, negative = inhibition is 4.18%.

Take `Cc1ccc(S(=O)(=O)NC(=O)NC2CCCCC2)cc1`: the activity, negative = inhibition is -9.84%.

On to `C[N+](C)(C)CC[N+]1(C)Cc2c(Cl)c(Cl)c(Cl)c(Cl)c2C1`, for which the activity, negative = inhibition was 5.09%.

Regarding `O=C(O)CCC(=O)O`, the activity, negative = inhibition was 10.3%.

As for `NC(=O)NS(=O)(=O)c1ccc(N)cc1`, the activity, negative = inhibition was -1.96%.

In the case of `O=C(/C=C/c1ccccc1)OCc1ccccc1`, the activity, negative = inhibition was 4.66%.

As for `COc1cc(C(=O)NCCCCCC(=O)O)cc(OC)c1OC`, the activity, negative = inhibition was 8.13%.

Turning to `O[C@@H]1CO[C@H]2[C@@H]1OC[C@@H]2O`, the activity, negative = inhibition was 8.49%.

As to `O=C(O)c1ccc(OCCCOc2ccc(C(=O)O)cc2)cc1`, the activity, negative = inhibition is 0.28%.

`CC(=O)NS(=O)(=O)c1ccc(N)cc1`: the activity, negative = inhibition was 6.18%.

Take `CC(=O)Nc1ccc(C(=O)O)cc1`: the activity, negative = inhibition is 7.84%.

Values taken from PubChem BioAssay (NCATS).
